# Data: PubChem BioAssay AID949 (Emory University Molecular Libraries Screening Center, 2007)
# The list shows a part of the results. The source made the active and inactive calls.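 How the source made its calls: active means yeast growth recovered at 30 hours, either rising with dose fitted slope above 0.001 or with average optical density gain above 0.07 (some results past the limit were not filed as active); inactive means growth falling with dose or no effect.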
# Assay: SDO1-depleted yeast growth rescue, concentration-response, diseases of bone marrow failure, JHY4D, OD600 (AID 949);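 on OD recovery: gain in OD600 from 0 h to 30 h averaged across all seven doses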
# Details: S. cerevisiae JHY4D (SDO1-depleted) growth rescue, OD600, 30 h, efflux-deficient strain, SNQ2 and PDR5 mutated; OD recovery: stronger effect = higher value; dose-response slope: measured here: 30 h OD slope vs dose
SMILES,OD recovery,dose-response slope
COc1ccc(OCC(=O)NNC(=O)c2ccc(-c3ccccc3)cc2)cc1,0.0649 (inactive),-0.000252
CN(C)c1ccc(Nc2c3c4c(cccc4n(C)c2=O)C(=O)c2ccccc2-3)cc1,0.0269 (inactive),-0.000458
COc1ccc(CNC(=O)c2c(C)cc(=O)oc2C)cc1OC,0.0773 (active),0.000182
CS(=O)(=O)Nc1ccc(C(=O)N2CCCC2)cc1,0.0956 (active),0.000226
COc1cc(OC)nc(S(C)(=O)=O)n1,0.0647 (inactive),0.000101
Cc1[nH]c2ccccc2c1C(=O)CSCC(=O)O,0.11 (active),-0.000672
COc1ccc(/C(C)=N/NC(=O)CCC(=O)Nc2ccc(Cl)cc2Cl)c(OC)c1,0.11 (active),0.000741
O=C(CSc1nc(-c2ccco2)cc(C(F)(F)F)n1)NCc1cccs1,0.072 (active),0.00107
CC(=O)Nc1ccc(S(=O)(=O)NCCc2ccccc2)cc1,0.0591 (inactive),0.00092
CCOc1cccc2c1OC1(CCCCC1)N1N=C(c3cccnc3)CC21 (configuration not stated),0.0606 (inactive),-0.000222
O=C(COC(=O)/C=C/c1cccc(Cl)c1)NCCc1ccccc1,0.091 (active),-0.000894
COc1cccc(-c2nnc(NC(=O)c3ccc(S(=O)(=O)N(CC(C)C)CC(C)C)cc3)o2)c1,0.0821 (active),-0.000585
COc1ccc(-c2nnco2)cc1OC,0.0477 (inactive),0.000454
CC(C)OC(=O)c1c(NC(=O)c2ccco2)sc2c1CCCC2,0.0368 (inactive),0.000949
O=S(=O)(/N=C(/Nc1ccccn1)c1ccccc1)c1ccc(Cl)cc1,0.0469 (inactive),0.000638
Cc1oc2nc(SCC(=O)NCc3cccnc3)nc(N)c2c1C,0.0937 (active),0.000887
